Assay results: PubChem BioAssay AID1835 (Johns Hopkins Ion Channel Center, 2009)
Screen size: about 2,400 compounds; about 750 (31%) were called active. The list shows a part of the results. Unmarked numbers belong to inactive results.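 The calls were made as follows: active = median signal gain over dofetilide-blocked control wells reaching their mean plus 3 SD, so readout 1 at least 0; inactive = the rest.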

Target: Voltage-gated inwardly rectifying potassium channel KCNH2 (Homo sapiens) (UniProt Q12809)
Sequence (Q12809 whole entry, looked up): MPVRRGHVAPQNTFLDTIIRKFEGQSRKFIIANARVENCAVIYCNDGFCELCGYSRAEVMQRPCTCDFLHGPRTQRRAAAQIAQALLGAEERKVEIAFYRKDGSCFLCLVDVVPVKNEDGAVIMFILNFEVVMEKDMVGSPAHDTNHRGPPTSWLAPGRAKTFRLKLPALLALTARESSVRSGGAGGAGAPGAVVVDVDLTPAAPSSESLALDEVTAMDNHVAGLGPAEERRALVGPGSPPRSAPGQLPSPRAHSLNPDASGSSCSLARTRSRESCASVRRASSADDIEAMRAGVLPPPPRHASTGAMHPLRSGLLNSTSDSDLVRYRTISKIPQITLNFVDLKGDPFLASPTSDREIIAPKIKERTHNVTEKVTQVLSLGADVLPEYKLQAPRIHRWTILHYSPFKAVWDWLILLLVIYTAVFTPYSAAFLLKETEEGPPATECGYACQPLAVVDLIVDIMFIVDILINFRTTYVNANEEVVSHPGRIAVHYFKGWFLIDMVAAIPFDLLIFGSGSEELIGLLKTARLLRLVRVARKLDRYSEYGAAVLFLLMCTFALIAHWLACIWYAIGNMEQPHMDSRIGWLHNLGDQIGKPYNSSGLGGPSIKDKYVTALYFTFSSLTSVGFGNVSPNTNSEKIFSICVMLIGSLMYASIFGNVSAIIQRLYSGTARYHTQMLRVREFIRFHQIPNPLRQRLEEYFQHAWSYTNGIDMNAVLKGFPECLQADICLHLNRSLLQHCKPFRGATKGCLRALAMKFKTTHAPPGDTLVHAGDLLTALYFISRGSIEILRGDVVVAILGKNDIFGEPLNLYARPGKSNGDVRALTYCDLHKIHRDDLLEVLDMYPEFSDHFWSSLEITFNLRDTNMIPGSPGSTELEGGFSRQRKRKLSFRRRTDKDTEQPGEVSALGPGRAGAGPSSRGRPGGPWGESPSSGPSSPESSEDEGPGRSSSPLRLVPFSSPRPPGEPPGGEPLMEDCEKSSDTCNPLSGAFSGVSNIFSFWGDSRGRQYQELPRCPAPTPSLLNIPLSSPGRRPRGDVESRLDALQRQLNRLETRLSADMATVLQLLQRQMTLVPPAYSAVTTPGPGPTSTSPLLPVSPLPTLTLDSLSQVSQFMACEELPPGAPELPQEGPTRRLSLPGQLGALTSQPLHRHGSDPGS
Test: modulators restoring hERG flux under dofetilide – cell-based, thallium flux, duplicate retest, dofetilide IC70, confirmation (AID 1835)
Conditions: hERG cell line, FluxOR thallium flux, dofetilide-blocked; at 10 µM; stronger effect = higher value

Row | SMILES | activity increase over dofetilide control, less the hit threshold
1 | Oc1c(Cl)cc(Cl)cc1Sc1cc(Cl)cc(Cl)c1O | 76% (active)
2 | COc1ccc(NS(=O)(=O)c2ccc3ccccc3c2)c2ncccc12 | -20%
3 | Cc1cc(NC(=O)CSc2ccc(-c3ccc(F)cc3)nn2)no1 | -12%
4 | CCC(=O)NC(c1cccs1)c1ccc2cccnc2c1O (stereo not drawn) | -8%
5 | Cc1c(OC(C(=O)O)c2ccccc2)ccc2c(-c3ccccc3)cc(=O)oc12 (stereo not drawn) | -3%
6 | O=C(Nc1nc(-c2ccccc2)c(-c2ccccc2)o1)c1ccc(F)cc1 | 17% (active)
7 | Cc1ccc(CNS(=O)(=O)c2cc3c4c(c2)CCN4C(=O)CC3)cc1 | -9%
8 | Cc1ccc(Nc2nc(-c3cccs3)cs2)nc1 | 1% (active)
9 | Cc1cc(N2C(=O)C(O)=C(C(=O)c3cccs3)C2c2ccccc2)no1 (stereo not drawn) | -11%
10 | COc1ccc(C)cc1NC(=O)C(=O)NNC(=O)c1ccco1 | 55% (active)
11 | COc1ccc(NC(=O)C(=O)NNC(=O)c2cccs2)c(OC)c1 | 28% (active)
12 | O=C(N/N=C/c1ccsc1)C1CC1 | -4%
13 | CCOc1cc(NC(=S)N2CCC(C(N)=O)CC2)c(C(=O)OC)cc1OCC | -4%
14 | CC(Sc1n[nH]c(=O)[nH]c1=O)C(=O)OCc1ccccc1 (stereo not drawn) | -11%
15 | CCCOc1ccc(C(=O)NNC(=S)NC(=O)c2cccs2)cc1 | -44%
16 | COC(=O)c1c(N2C(=O)CC(Sc3ncccc3C(=O)O)C2=O)sc(C)c1C (stereo not drawn) | -14%
17 | CNC(=O)c1c(O)c2cccc3c2n(c1=O)CC3 | -17%
18 | COc1cccc(NC(=O)CSCc2n[nH]c(=O)[nH]2)c1 | -20%
19 | Cc1ccc2nc(SCC(=O)N3CCCCCC3)nc(=O)n2c1 | -20%
20 | COc1cc(OC)cc(C(=O)OCC(=O)N(C)c2ccccc2)c1 | -9%
21 | O=C(NC(=S)Nc1ccccn1)c1cc(-c2ccccc2)nc2ccccc12 | 1% (active)
22 | CSc1cccc(NC(=O)CN2C(=O)c3ccccc3S2(=O)=O)c1 | -19%

Row | SMILES | activity increase over dofetilide control, less the hit threshold
23 | CCCNc1c(NS(=O)(=O)c2cccc(C#N)c2)c(=O)oc2ccccc12 | -6%
24 | O=C(Nc1cc(Cl)ccc1O)C1CC(c2ccccc2Cl)=NO1 (stereo not drawn) | -1%
25 | Cc1cc(SC#N)cc(C)c1NC(=O)CCl | -1%
26 | Nc1ccc2nc(-c3cccs3)[nH]c2c1 | -10%
27 | O=C(COc1ccc2ccccc2c1)Nc1ccc(Br)cc1C(=O)O | -10%
28 | Cc1ccccc1C(=O)c1cn[nH]c1-c1ccccc1O | -29%
29 | COc1cccc(CCNS(=O)(=O)CCNC(=O)c2cccc(OC)c2)c1 | -15%
30 | Cc1onc(-c2ccccc2Cl)c1C(=O)NC(=S)Nc1ccc(C(C)C)cc1 | -20%
31 | Cc1ccc(-n2c(=O)c3cc4c(=O)n(-c5ccc(C)c(C)c5)c(=O)c4c(C(=O)c4ccc(C(=O)O)cc4)c3c2=O)cc1C | -8%
32 | CCc1ccc2c(c1)c(N=NC1=NC(=O)CS1)c(O)n2CC | 39% (active)
33 | O=c1[nH]c2ccccc2nc1C(F)(F)C(F)F | -11%
34 | O=C(COc1ccccc1)Nc1nnc(-c2ccc(Cl)s2)o1 | -9%
35 | C=CCn1c(SCC(=O)Nc2cccc(C)c2)nnc1-c1cnccn1 | -18%
36 | CCCCCC/C(C)=C1/SC(=S)NC1=O | 87% (active)
37 | Cc1ccc(NC(=O)c2c([N+](=O)[O-])c(C(C)(C)C)nn2C)cc1 | -1%
38 | N/C(=N\OS(=O)(=O)c1cccc([N+](=O)[O-])c1)c1ccncc1 | 1% (active)
39 | O=c1c2ccccc2nc(-c2ccccc2)n1O | -7%
40 | CCCCOC(=S)NC(=O)c1sc2ccccc2c1Cl | 86% (active)
41 | O=C(Nc1nc(=S)ss1)c1ccc(Cl)cc1Cl | 70% (active)
42 | CC(Oc1ccc(Cl)cc1Cl)C(=O)NC(=S)N1CCc2ccccc21 (stereo not drawn) | 36% (active)
43 | CCCCCCc1cc2cc(-c3nnc(-c4ccccc4)o3)c(=O)oc2cc1O | -13%
44 | O=C(COc1cccc(-n2cnnn2)c1)Nc1ccc([N+](=O)[O-])cc1 | -1%

Row | SMILES | activity increase over dofetilide control, less the hit threshold
45 | O=C(NC(=S)Nc1ccc(N2CCCCC2)cc1)c1cccs1 | -2%
46 | O=C(/C=C/Nc1ccccc1)C(F)(F)F | -14%
47 | CCOC(=O)c1c(-c2ccc(C)o2)csc1NC(=S)NC(=O)N(C)C | 21% (active)
48 | CCOC(=O)C1=C(c2ccccc2)NC(=O)NC1c1ccc(O)c(Cl)c1 (stereo not drawn) | 5% (active)
49 | Cc1cc(F)ccc1NC(=O)C1CCN(C(=O)Nc2ccccc2)CC1 | -17%
50 | COc1cccc(CN(C)CC2CCCN(CCc3ccc(Cl)cc3)C2)c1OC (stereo not drawn) | -31%
51 | CC(=O)c1c(NC(=O)c2ccccc2)[nH]c(-c2ccccc2)nc1=S | 24% (active)
52 | Cc1ccccc1NC1=NC(=S)N(c2ccccc2)C12CCCCC2 | 22% (active)
53 | c1ccc(Cn2ncc3c(N4CCN(C(c5ccccc5)c5ccccc5)CC4)ncnc32)cc1 | -7%
54 | CCCOc1ccc(-c2c(=O)n(O)c3ccccc3[n+]2[O-])cc1 | 51% (active)
55 | COc1ccc(C(CC(=O)N2CCOCC2)c2c(O)cc(OC)cc2OC)cc1 (stereo not drawn) | -13%
56 | O=C(CCl)NCCN1C(=O)S/C(=C\c2cccnc2)C1=O | -5%
57 | CCOC(=O)c1cc2c(nc1NC(=S)NCc1ccccc1)CCCC2 | -1%
58 | COc1ccc(CCNC(=O)C2CCCN(S(C)(=O)=O)C2)cc1 (stereo not drawn) | -15%
59 | COc1cccc(OC)c1C(=O)NC(=S)N1CCN(c2ccc(C(F)(F)F)cc2[N+](=O)[O-])CC1 | 6% (active)
60 | CCc1nnc(NC(=O)CSc2nc(-c3ccccc3)cc(-c3ccc(OC)cc3)c2C#N)s1 | 11% (active)
61 | c1ccc2oc(-c3ccn[nH]3)cc2c1 | -10%
62 | O=c1c(-c2cccc3ccccc23)[n+]([O-])c2ccccc2n1O | 9% (active)
63 | CCc1ccccc1NC(=O)CC1CS(=O)(=O)CC1CC(=O)Nc1ccccc1CC (stereo not drawn) | -4%
64 | CC(NC(=O)c1ccc(Br)cc1)c1ccc2c(c1)CCCC2 (stereo not drawn) | 12% (active)
65 | Nc1cccc(Oc2cnccn2)c1 | -5%
66 | Oc1c(Cl)cc(CN2CCCCC2)c2cccnc12 | -6%

Row | SMILES | activity increase over dofetilide control, less the hit threshold
67 | Cc1ccnc(N2CCC(C(=O)Nc3ccc(Oc4ccccc4)cc3)CC2)n1 | -11%
68 | O=C1C2CC=CCC2C(=O)N1c1ccc(Cc2ccncc2)cc1 (stereo not drawn) | 3% (active)
69 | O=C(COC(=O)c1ccc(Br)o1)NC1CCCCC1 | -6%
70 | Cc1cc(=O)oc2cc(OC(C(=O)O)c3ccccc3)ccc12 (stereo not drawn) | -19%
71 | Cc1ccc(S(=O)(=O)Nc2ccc(O)c3ccccc23)c(C)c1 | 5% (active)
72 | O=C(COc1ccc([N+](=O)[O-])cc1)Nc1cccnc1 | -25%
73 | COc1ccc(S(=O)(=O)c2snnc2C)cc1 | -2%
74 | CCc1ccc(S(=O)(=O)NC(=S)NC2CCCCC2)cc1 | 35% (active)
75 | O=C1N2CCSC2=NC1(NS(=O)(=O)c1ccccc1)C(F)(F)F (stereo not drawn) | 5% (active)
76 | O=C(c1cccs1)N1CCN=C1SCc1ccccc1 | -20%
77 | COc1ccc(OCC(=O)NNC(=O)C(=O)Nc2ccc(C)cc2)cc1 | -11%
78 | CC(C)c1ccc(NC(=O)C2CC3CCC2C3)cc1 (stereo not drawn) | -10%
79 | COc1cccc(C=NCC(C)N=Cc2cccc(OC)c2O)c1O (stereo not drawn) | 7% (active)
80 | O=C(/C=C/c1ccccc1)Nc1ccc(C(=O)N2CCCCC2)cc1 | -14%
81 | CC(/C=C1\SC(=S)N(NS(=O)(=O)c2ccc(C)cc2)C1=O)=C\c1ccccc1 | 7% (active)
82 | CC(C)Cc1nnc(NC(=O)Cc2ccccc2[N+](=O)[O-])s1 | -5%
83 | COc1ccc(N(CC(=O)N2CCN(Cc3ccccc3)CC2)S(C)(=O)=O)cc1OC | -3%
84 | CCCn1c(SCN2C(=O)c3ccccc3C2=O)nc2cc(Cl)ccc2c1=O | 20% (active)
85 | CCOc1ccc(NC(=O)C2C(C(=O)O)C3(Cl)C(Cl)=C(Cl)C2(Cl)C3(Cl)Cl)cc1 (stereo not drawn) | -8%
86 | COCCNC(=O)C1CCN(S(=O)(=O)N2CCC3(CC2)OCCO3)CC1 | -21%
87 | Cn1nc(C(=O)Nc2ccc3c(c2)OCO3)c2ccccc2c1=O | -16%
88 | Cc1cccc(C(=O)NC(=S)NNC(=O)c2ccc(Cl)cc2)c1 | -10%

Row | SMILES | activity increase over dofetilide control, less the hit threshold
89 | COc1ccc(OC)c(NC(=S)NC(=O)c2ccc(Br)o2)c1 | 0% (active)
90 | CCCSC(=S)c1c(C)[nH]n(-c2ccccc2)c1=O | 0%
91 | COc1ccc(CCNC(=O)c2ccc3c(c2)OCO3)cc1 | -16%
92 | C=CCn1c(O)c(N=NC(=S)Nc2ccc(OC)cc2)c2ccccc21 | 4% (active)
93 | Cc1ccc(CNC(=O)CCc2ccc(S(=O)(=O)NCC(C)C)cc2)cc1 | -8%
94 | COc1ccc(-c2nc3ccc(C(=O)NCC(OC)OC)cc3nc2-c2ccc(OC)c(OC)c2)cc1OC | -14%
95 | CSc1ccc(S(=O)(=O)N2CCC(C(=O)Nc3ccccc3C(F)(F)F)CC2)cc1 | -17%
96 | CCOc1ccc(NC(=O)c2ccc3c(c2)CCN3S(C)(=O)=O)cc1 | -21%
97 | CCOC(=O)c1c(CC(C)C)csc1NC(=O)c1ccccc1C(=O)O | -13%
98 | CCC(NS(=O)(=O)c1ccc(OC)cc1)C(=O)O (stereo not drawn) | -13%
99 | CCOC(=O)C1=NN(C(=O)c2ccc(C)cc2)C(O)(c2ccc(Cl)cc2)C1 (stereo not drawn) | 100% (active)
100 | O=C(O)c1sccc1OCc1ccccc1 | -8%
101 | O=C1CC(N2CCN(c3ccccc3Cl)CC2)C(=O)N1c1ccc(F)cc1 (stereo not drawn) | -10%
102 | CC(=O)NC1C(Oc2ccccc2C)OC(CO)C(O)C1O (stereo not drawn) | -10%
103 | CCn1cc(CCC(=O)NCc2cccc(OC)c2OC)c2ccccc21 | -12%
104 | Cc1cc(C(F)(F)F)c2sc(N)nc2n1 | -11%
105 | C/C(=N\NC(N)=S)c1ccncc1 | -3%
106 | CCc1ccc(C(=O)NNC(=O)c2ccc(=O)n(C)n2)cc1 | -5%
107 | CC(C)OC(=O)c1c2nc3ccccc3nc2n2c1[nH]c(=O)c1ccccc12 | 85% (active)
108 | CCCCCCC12CCC(C(=O)O)(CC1)CC2 | 14% (active)
